These results are taken from PubChem BioAssay (Tox21).

Records with an inconclusive call do not appear. Entries that show only a call come without a potency. Calls of active or inactive are those of the source. Unless noted, the call rests on the fitted dose curve.
Potency means the concentration at half of the fitted maximal effect.

One test is described as follows: qHTS assay to identify small molecule agonists of H2AX - cell viability counter screen (AID 1224847). Further: nearly all actives have a fitted effect of over 30% in size.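 On activity change, negative = cytotoxicity: wild-type CHO-K1 cells; top concentration of the series differs between compounds.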 To be noted: CHO-K1 viability, CellTiter-Glo luminescence, 3 h; series mostly up to 154 µM. The essentials:
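CHO-K1 cells plated overnight at 37C, then exposed 3 h at 37C to compounds at 15 concentrations (0.76% DMSO final). Viability by CellTiter-Glo luminescence after 30 min at room temperature.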
In general terms: Quantitative high-throughput screening tests each substance at several concentrations.
For `O=C(O)c1cccc(C(F)(F)F)c1`, the Potency result was “inactive”.

Turning to `O=C(O)CCN(C1(C(=O)NO)CCCC1)S(=O)(=O)c1ccc(Oc2ccc(F)cc2)cc1`, the Potency entry is “inactive”.

As to `Cc1nc(-c2ccc(Cl)cc2)oc1COC(C)(C)C(=O)O`, the Potency entry was “inactive”.

Take `O=C(O)c1cc(=O)c2ccccc2o1`: the Potency result is “inactive”.

Take `OCC(F)(F)F`: the Potency entry is “inactive”.

Turning to `Cc1cccc(C(=O)O)c1O`, the Potency entry was “inactive”.

As to `C=CC(C)(CCC=C(C)C)OC=O` (stereo unspecified), the Potency result is “inactive”.

Turning to `OC[C@@H](O)[C@@H](O)CO`, the Potency entry was “inactive”.

On to `CCC(COC(=O)CCS)(COC(=O)CCS)COC(=O)CCS`, for which the Potency result is “inactive”.

`Cc1cccc(C)c1NC(=O)c1ccc(N)cc1`: the Potency entry was “inactive”.

Consider `Cc1c(N)cccc1C(F)(F)F`, for which the Potency result is “inactive”.

For the compound `CCCCCCOC(=O)C(C)CC` (stereo unspecified), the Potency entry was “inactive”.

`C1CCC(SSC2CCCCC2)CC1`: the Potency entry is “inactive”.

As to `CC(C)Cn1cnc2c(N)nc3ccccc3c21`, the activity change, negative = cytotoxicity was 1.2% [at 31.6 µM] (inactive).

For the compound `CC(=O)c1ccc(C(C)=O)cc1`, the Potency entry is “inactive”.

Regarding `CC(C)(c1cc(Br)c(OCC(Br)CBr)c(Br)c1)c1cc(Br)c(OCC(Br)CBr)c(Br)c1` (stereo unspecified), the Potency entry is “inactive”.

`Clc1sc(Cl)c(Cl)c1Cl`: the Potency entry is “inactive”.

As for `Cc1cc(-c2ccc(N=Nc3cc(S(=O)(=O)O)c4ccccc4c3N)c(C)c2)ccc1N=Nc1cc(S(=O)(=O)O)c2ccccc2c1N`, the Potency is 80.4 µM (active).

As for `CCCCCc1ccc(Cl)cc1`, the Potency result was “inactive”.

As to `Cc1ccc(C)cc1`, the Potency result was “inactive”.

On to `Cc1ccc(-c2ccccc2)cc1`, for which the Potency entry was “inactive”.

For `COc1cc(/C=C/c2ccccc2)oc(=O)c1`, the Potency entry was “inactive”.

On to `Cc1ccc(C(C)C)cc2c(C)ccc1-2`, for which the Potency entry is “inactive”.

As for `CC(C)(C)C1CCC(=O)CC1`, the Potency entry is “inactive”.

In the case of `S=c1nccc[nH]1`, the Potency entry was “inactive”.

Turning to `CCC(=O)C(=O)CC`, the Potency result was “inactive”.

As to `CCc1ccc(Br)cc1`, the Potency result is “inactive”.

On to `Cc1cccc2cccnc12`, for which the Potency entry was “inactive”.

For `Cc1c(F)c(N2CCNC(C)C2)cc2c1c(=O)c(C(=O)O)cn2C1CC1` (stereo unspecified), the Potency entry was “inactive”.

Consider `O=C(/C=C/c1ccccc1)OC/C=C/c1ccccc1`, for which the Potency result was “inactive”.

With `Nc1nc(-c2ccccc2)cs1`, the Potency entry was “inactive”.

As for `CC(C)OC(=O)C(O)(CC(=O)O)CC(=O)O`, the Potency result is “inactive”.

With `CCCCCCCC`, the Potency result is “inactive”.

For `CCOc1ccc2ccccc2c1C(=O)N[C@@H]1C(=O)N2[C@@H]1SC(C)(C)[C@@H]2C(=O)O`, the Potency result is “inactive”.

Turning to `Cc1ccc(C(=O)O)cc1`, the Potency result was “inactive”.

For `COc1cc(C)ccc1O`, the Potency result was “inactive”.

For `OC[C@H]1O[C@H](O[C@H]2O[C@H](CO)[C@@H](O)[C@H](O)[C@H]2O)[C@H](O)[C@@H](O)[C@@H]1O`, the Potency result was “inactive”.

With `Cc1c(C)c2c(c(C)c1OC(=O)c1cccnc1)CC[C@@](C)(CCC[C@H](C)CCC[C@H](C)CCCC(C)C)O2`, the Potency entry was “inactive”.

A short description of another test: qHTS assay to identify small molecule antagonists of the estrogen related receptor (ERR) signaling pathway from Tox21 library (AID 1224848; active means well fitted inhibition curve with a large enough effect in the repeat runs; further: nearly all actives have a fitted effect of over 50% in size). To be noted: ERR reporter cell line, luciferase antagonist mode, 18 h; series mostly up to 92.4 µM. In short, it runs like this:
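ERR reporter cell line (from NTP) seeded 2,000 cells/well, rested 6 h at 37 C/5% CO2, then pin-dosed with compounds in DMSO. After 18 h at 37 C, ONE-Glo added; luminescence read after 30 min at room temperature.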
Turning to `O=C(O)c1cccc(C(F)(F)F)c1`, the Potency entry is “inactive”.

For the compound `O=C(O)CCN(C1(C(=O)NO)CCCC1)S(=O)(=O)c1ccc(Oc2ccc(F)cc2)cc1`, the Potency result was “inactive”.

`Cc1nc(-c2ccc(Cl)cc2)oc1COC(C)(C)C(=O)O`: the Potency entry was “inactive”.

As for `O=C(O)c1cc(=O)c2ccccc2o1`, the Potency entry is “inactive”.

With `OCC(F)(F)F`, the Potency entry was “inactive”.

As to `Cc1cccc(C(=O)O)c1O`, the Potency result is “inactive”.

On to `C=CC(C)(CCC=C(C)C)OC=O` (stereo unspecified), for which the Potency result is “inactive”.

For `OC[C@@H](O)[C@@H](O)CO`, the Potency result is “inactive”.

Consider `CCC(COC(=O)CCS)(COC(=O)CCS)COC(=O)CCS`, for which the Potency entry was “inactive”.

With `Cc1cccc(C)c1NC(=O)c1ccc(N)cc1`, the Potency entry was “inactive”.

As to `Cc1c(N)cccc1C(F)(F)F`, the Potency result was “inactive”.

Take `CCCCCCOC(=O)C(C)CC` (stereo unspecified): the Potency entry is “inactive”.

Regarding `C1CCC(SSC2CCCCC2)CC1`, the Potency entry is “inactive”.

With `CC(C)Cn1cnc2c(N)nc3ccccc3c21`, the activity, negative = inhibition is -22% [at 19 µM] (inactive).

`CC(=O)c1ccc(C(C)=O)cc1`: the Potency entry is “inactive”.

With `CC(C)(c1cc(Br)c(OCC(Br)CBr)c(Br)c1)c1cc(Br)c(OCC(Br)CBr)c(Br)c1` (stereo unspecified), the Potency entry is “inactive”.

For the compound `Clc1sc(Cl)c(Cl)c1Cl`, the Potency result was “inactive”.

Consider `Cc1cc(-c2ccc(N=Nc3cc(S(=O)(=O)O)c4ccccc4c3N)c(C)c2)ccc1N=Nc1cc(S(=O)(=O)O)c2ccccc2c1N`, for which the Potency was 5.48 µM (active).

Regarding `CCCCCc1ccc(Cl)cc1`, the Potency result was “inactive”.

With `Cc1ccc(C)cc1`, the Potency entry was “inactive”.

Turning to `Cc1ccc(-c2ccccc2)cc1`, the Potency entry is “inactive”.

Take `COc1cc(/C=C/c2ccccc2)oc(=O)c1`: the Potency result is “inactive”.

In the case of `Cc1ccc(C(C)C)cc2c(C)ccc1-2`, the Potency entry is “inactive”.

Take `CC(C)(C)C1CCC(=O)CC1`: the Potency result is “inactive”.

Turning to `S=c1nccc[nH]1`, the Potency result was “inactive”.

As for `CCC(=O)C(=O)CC`, the Potency entry is “inactive”.

As to `CCc1ccc(Br)cc1`, the Potency result was “inactive”.

In the case of `Cc1cccc2cccnc12`, the Potency entry is “inactive”.

In the case of `Cc1c(F)c(N2CCNC(C)C2)cc2c1c(=O)c(C(=O)O)cn2C1CC1` (stereo unspecified), the Potency entry was “inactive”.

As to `O=C(/C=C/c1ccccc1)OC/C=C/c1ccccc1`, the Potency result was “inactive”.

Regarding `Nc1nc(-c2ccccc2)cs1`, the Potency entry is “inactive”.

As to `CC(C)OC(=O)C(O)(CC(=O)O)CC(=O)O`, the Potency result was “inactive”.

Turning to `CCCCCCCC`, the Potency result was “inactive”.

As to `CCOc1ccc2ccccc2c1C(=O)N[C@@H]1C(=O)N2[C@@H]1SC(C)(C)[C@@H]2C(=O)O`, the Potency result is “inactive”.

Turning to `Cc1ccc(C(=O)O)cc1`, the Potency result is “inactive”.

In the case of `COc1cc(C)ccc1O`, the Potency entry is “inactive”.

As for `OC[C@H]1O[C@H](O[C@H]2O[C@H](CO)[C@@H](O)[C@H](O)[C@H]2O)[C@H](O)[C@@H](O)[C@@H]1O`, the Potency result is “inactive”.

`Cc1c(C)c2c(c(C)c1OC(=O)c1cccnc1)CC[C@@](C)(CCC[C@H](C)CCC[C@H](C)CCCC(C)C)O2`: the Potency result was “inactive”.
